Unmarked numbers belong to inactive results. Inconclusive results are not listed. Active and inactive are the calls of the source. Calls follow the shape of the dose curve; as a rule, active = well fitted curve in the direction sought with a large enough effect; inconclusive = small, poorly fitted or top-dose-only effect, or another doubt; inactive = no such curve, though single readings can be large; an effect the other way counts as inactive or inconclusive.
Test: qHTS for compounds that reverse cellular toxicity of Amyloid beta (A-beta) peptide in yeast: LOPAC Validation Assay (AID 720559);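 also: plate controls were DMSO for no effect and equimolar ferric chloride plus clioquinol rescue for full effect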
Conditions: yeast expressing A-beta; series mostly up to 46.1 µM; growth rescue, positive = activation: at the top concentration
In short: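 OD600 growth readout after 48 hr at 30 C; A-beta-toxic yeast plus pinned compounds in medium. Normalization: DMSO = negative, equimolar FeCl3 + clioquinol = positive.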

Structure (SMILES) | growth rescue, positive = activation [%] | outcome
CC(=O)CCCCn1c(=O)c2c(ncn2C)n(C)c1=O | 0.138 | –
Clc1ccc(Cn2c(CN3CCCC3)nc3ccccc32)cc1 | 9.21 | –
O=C(O)CCc1nc(-c2ccccc2)c(-c2ccccc2)o1 | -3.92 | –
C[N+](C)(C)CCCCCC[N+](C)(C)C | – | inactive
Clc1ccc(C(c2ccc(Cl)cc2)n2cc[n+](CC(OCc3ccc(Cl)cc3Cl)c3ccc(Cl)cc3Cl)c2)cc1 (stereo unspecified) | 18.5 | –
CCN(CC)CCNC(=O)c1ccc(N)cc1 | -6 | –
O=C1NCC2(CCN(CCc3ccccc3)CC2)O1 | -4.21 | –
CCN(CC)CCOC(=O)c1ccc(N)cc1 | -10.3 | –
CC(C)NCC(O)COc1cccc2[nH]ccc12 (stereo unspecified) | 1.06 | –
CCN(CC)C(=O)c1ccc(O)c(OC)c1 | -6.14 | –
O=C(NCCN1CCOCC1)c1ccc(Cl)cc1 | -2.4 | –
CC1(C)CCC2=C(O1)c1ccccc1C(=O)C2=O | -58.2 | –
NCCS | -7.06 | –
COc1cccc(-c2cc(=O)c3ccccc3o2)c1N | -11.3 | –
CCN1CCC[C@H]1CNC(=O)c1cc(S(N)(=O)=O)ccc1OC | -0.605 | –
COC(=O)[C@@H]1[C@H]2C[C@H]3c4[nH]c5ccccc5c4CCN3C[C@@H]2CC[C@@H]1O | -6.32 | –
Cc1cccc(C)c1OCC(C)N (stereo unspecified) | -4.55 | –
CCCCCN(C)CCC(O)(P(=O)(O)O)P(=O)(O)O | -3.31 | –
NC(N)=Nc1nc(CSCC/C(N)=N/S(N)(=O)=O)cs1 | -2.55 | –
COc1ccccc1N1CCN(CCCNc2cc(=O)n(C)c(=O)n2C)CC1 | -2.41 | –
COc1ccc(Cc2nccc3cc(OC)c(OC)cc23)cc1OC | 1.68 | –

Test: qHTS for Activators of Parkin Expression: LOPAC Validation Assay (NLuc Reporter) (AID 720572;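 also: 0% = DMSO and 100% = positive control compound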)
Conditions: Parkin promoter NanoLuc reporter cells, luminescence; series mostly up to 46.1 µM; activation: at the top concentration
In short: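 Parkin promoter-driven FLuc/NLuc neuronal reporter cells; 24 h plating, 7-pt dose response, 24 h at 37 C/5% CO2; FLuc then NanoLuc reagent, 10 min each, luminescence; DMSO/positive control normalized.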

Structure (SMILES) | activation [%] | Potency
CC(=O)CCCCn1c(=O)c2c(ncn2C)n(C)c1=O | 0.862 | –
Clc1ccc(Cn2c(CN3CCCC3)nc3ccccc32)cc1 | -10.9 | –
C[N+](C)(C)CCCCCC[N+](C)(C)C | – | inactive
Clc1ccc(C(c2ccc(Cl)cc2)n2cc[n+](CC(OCc3ccc(Cl)cc3Cl)c3ccc(Cl)cc3Cl)c2)cc1 (stereo unspecified) | -3.56 | –
CCN(CC)CCNC(=O)c1ccc(N)cc1 | 0.873 | –
O=C1NCC2(CCN(CCc3ccccc3)CC2)O1 | -3.01 | –
CCN(CC)CCOC(=O)c1ccc(N)cc1 | 5.92 | –
CC(C)NCC(O)COc1cccc2[nH]ccc12 (stereo unspecified) | -5.96 | –
CCN(CC)C(=O)c1ccc(O)c(OC)c1 | -2.03 | –
O=C(NCCN1CCOCC1)c1ccc(Cl)cc1 | -3.52 | –
CC1(C)CCC2=C(O1)c1ccccc1C(=O)C2=O | -19.9 | –
NCCS | -1.3 | –
COc1cccc(-c2cc(=O)c3ccccc3o2)c1N | -0.556 | –
CCN1CCC[C@H]1CNC(=O)c1cc(S(N)(=O)=O)ccc1OC | 0.48 | –
COC(=O)[C@@H]1[C@H]2C[C@H]3c4[nH]c5ccccc5c4CCN3C[C@@H]2CC[C@@H]1O | -2.49 | –
Cc1cccc(C)c1OCC(C)N (stereo unspecified) | 1.43 | –
CCCCCN(C)CCC(O)(P(=O)(O)O)P(=O)(O)O | -2.75 | –
NC(N)=Nc1nc(CSCC/C(N)=N/S(N)(=O)=O)cs1 | 0.797 | –
COc1ccccc1N1CCN(CCCNc2cc(=O)n(C)c(=O)n2C)CC1 | -4.93 | –
COc1ccc(Cc2nccc3cc(OC)c(OC)cc23)cc1OC | -3.85 | –
